From PubChem BioAssay (Tox21)
Calls of active or inactive are those of the source. Unless noted, calls follow the shape of the dose curve; as a rule, active = well fitted curve in the direction sought with a large enough effect in the repeat runs; inconclusive = weak or mixed curves; inactive = no such curve, though single readings can be large; an effect the other way counts as inactive or inconclusive.

Key:
[1] = qHTS assay to identify small molecule antagonists of the thyroid receptor (TR) signaling pathway - cell viability counter screen (AID 743064); also: nearly all actives have a fitted effect of over 50% in size; also: potency is read from the fitted curve at half-maximal effect
Outline: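 GH3.TRE-Luc rat pituitary cells carrying a TRE-luciferase reporter were treated with compound plus 1 nM T3 (final) for 23.5 h at 37 °C. Viability was then read in the same wells by CellTiter-Fluor fluorescence after a further 30 min.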

[2] = qHTS assay to identify small molecule antagonists of the thyroid receptor (TR) signaling pathway (AID 743065); also: nearly all actives have a fitted effect of over 55% in size; also: potency is read from the fitted curve at half-maximal effect; as to activity, negative = inhibition: series mostly up to about 70 µM
Outline: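 GH3.TRE-Luc rat pituitary cells (two TREs driving luciferase) were dosed with compound, then stimulated with 1 nM T3 (final) for 23.5 h at 37 C. ONE-Glo luminescence was the read-out, with CellTiter-Fluor fluorescence as the cytotoxicity counter-screen.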

[3] = tested on: thyroid hormone receptor (rat, GH3 cells); assay: qHTS assay to identify small molecule agonists of the thyroid receptor (TR) signaling pathway (AID 743066; calls by dose curve)
[4] = biological target: Estrogen receptor (Homo sapiens) (UniProt P03372); assay: qHTS assay to identify small molecule antagonists of the estrogen receptor alpha (ER-alpha) signaling pathway (AID 743069; active = well fitted curve in the direction sought with a large enough effect in the signal ratio in the repeat runs, not every such curve was filed as active; inconclusive = weak or mixed curves, or effect the other way; inactive = no such curve, though single readings can be large or run the other way; the % refers to the signal ratio)
Outline: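 HEK293 ER-alpha-UAS-bla GripTite cells, held overnight in 2% charcoal-stripped FBS, 5,000 cells/well, preincubated 4 h, then compound plus 17beta-estradiol for 18 h at 37C. Beta-lactamase read by LiveBLAzer B/G FRET substrate, 2 h at room temperature.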

[5] = qHTS assay to identify small molecule antagonists of the estrogen receptor alpha (ER-alpha) signaling pathway - cell viability counter screen (AID 743074; calls by dose curve;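 also: HEK293 cells carrying ER-alpha-UAS-bla reporter stimulated with 17beta-estradiol; nearly all actives have a fitted effect of over 45% in size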)
[6] = biological target: Estrogen receptor (Homo sapiens) (UniProt P03372); assay: qHTS assay to identify small molecule agonists of the estrogen receptor alpha (ER-alpha) signaling pathway (AID 743075; calls by dose curve; also: potency is read from the fitted curve at half-maximal effect)
[7] = biological target: Estrogen receptor (Homo sapiens) (UniProt P03372); assay: qHTS assay to identify small molecule agonists of the estrogen receptor alpha (ER-alpha) signaling pathway using the BG1 cell line (AID 743079); also: nearly all actives have a fitted effect of over 20% in size; also: potency is read from the fitted curve at half-maximal effect
[8] = qHTS assay to identify small molecule antagonists of the estrogen receptor alpha (ER-alpha) signaling pathway using the BG1 cell line - cell viability counter screen (AID 743081);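 also: compound given together with 17beta-estradiol as the ER stimulus; series mostly up to about 70 µM; nearly all actives have a fitted effect of over 45% in size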
Aromatase (Homo sapiens) = Aromatase (Homo sapiens) (UniProt P11511); assay: qHTS assay to identify aromatase inhibitors (AID 743083); also: series mostly up to about 70 µM; nearly all actives have a fitted effect of over 55% in size
[9] = qHTS assay to identify small molecule antagonists of the estrogen receptor alpha (ER-alpha) signaling pathway using the BG1 cell line (AID 743080; calls by dose curve;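 also: BG1 cells stimulated with 17beta-estradiol alongside compound; series mostly up to about 70 µM; nearly all actives have a fitted effect of over 25% in size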)
Outline: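 Readout is ONE-Glo luminescence, taken 30 min at room temperature after reagent addition, preceded by a CellTiter-Fluor viability read; BG1-Luc-4E2 cells had received compound and 17beta-estradiol for 21.5 h at 37 C.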
% is scaled to controls: 0 for no effect and ±100 for the full control effect.

Sequence of Aromatase (Homo sapiens) (P11511 whole entry, looked up): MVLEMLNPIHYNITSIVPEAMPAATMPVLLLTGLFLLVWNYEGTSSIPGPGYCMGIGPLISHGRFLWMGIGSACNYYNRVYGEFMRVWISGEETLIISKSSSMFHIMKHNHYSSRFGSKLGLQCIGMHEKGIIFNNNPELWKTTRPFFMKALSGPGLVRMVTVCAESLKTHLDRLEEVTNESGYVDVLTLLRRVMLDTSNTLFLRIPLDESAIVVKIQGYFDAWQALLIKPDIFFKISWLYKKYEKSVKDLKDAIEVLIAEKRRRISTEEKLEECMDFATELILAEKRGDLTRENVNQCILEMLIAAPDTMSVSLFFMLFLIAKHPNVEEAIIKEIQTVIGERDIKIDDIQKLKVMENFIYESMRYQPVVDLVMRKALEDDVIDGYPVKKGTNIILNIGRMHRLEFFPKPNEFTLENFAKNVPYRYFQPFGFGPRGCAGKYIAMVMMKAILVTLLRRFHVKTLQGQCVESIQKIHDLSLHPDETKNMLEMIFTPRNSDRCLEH
Sequence of Estrogen receptor (Homo sapiens) (P03372 whole entry, looked up): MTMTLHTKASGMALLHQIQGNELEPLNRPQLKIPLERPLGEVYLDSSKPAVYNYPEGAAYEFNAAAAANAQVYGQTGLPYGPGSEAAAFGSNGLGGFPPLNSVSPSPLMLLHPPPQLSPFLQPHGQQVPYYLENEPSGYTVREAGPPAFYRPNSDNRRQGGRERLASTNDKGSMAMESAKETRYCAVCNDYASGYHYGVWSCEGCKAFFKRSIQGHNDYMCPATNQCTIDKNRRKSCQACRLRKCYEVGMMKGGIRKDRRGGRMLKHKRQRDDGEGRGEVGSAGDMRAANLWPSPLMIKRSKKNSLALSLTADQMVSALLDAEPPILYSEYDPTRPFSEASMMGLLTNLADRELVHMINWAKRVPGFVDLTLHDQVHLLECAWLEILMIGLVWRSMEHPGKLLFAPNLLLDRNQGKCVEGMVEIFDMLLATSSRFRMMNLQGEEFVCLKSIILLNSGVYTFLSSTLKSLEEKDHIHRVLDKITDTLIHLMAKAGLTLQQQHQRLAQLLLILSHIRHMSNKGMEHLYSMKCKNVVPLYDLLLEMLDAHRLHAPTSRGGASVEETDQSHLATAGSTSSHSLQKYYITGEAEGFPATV

COc1cccc(Br)c1
inactive: Potency [1] | Potency [2] | Potency [3] | Potency [4] | outcome [5] | Potency [6] | Potency [7] | outcome [8] | Potency (Aromatase (Homo sapiens))

CN(C)N=Nc1ccccc1
inactive: Potency [1] | Potency [2] | Potency [3] | outcome [5] | outcome [8]

NC(=S)Nc1cccc2ccccc12
inactive: activity change, negative = cytotoxic [1] -2.02% [at 8.44 µM] | activity, negative = inhibition [2] -4.6% [at 8.44 µM] | activation [3] 0.336% [at 8.08 µM] | activity, negative = cytotoxicity [5] 13.6% [at 6.72 µM] | activity change, negative = cytotoxicity [8] -0.944% [at 8.47 µM] | activity, negative = inhibition (Aromatase (Homo sapiens)) 16.7% [at 8.47 µM]

CCCCCN(CCCCC)C(=O)C(CCC(=O)O)NC(=O)c1ccc(Cl)c(Cl)c1 (centres undefined)
inactive: Potency [1] | Potency [2] | Potency [3] | outcome [5] | Potency [6] | Potency [9] | outcome [8] | Potency (Aromatase (Homo sapiens))

Cc1c(C)n(CCN(C)C)c2ccc(C(=O)OCCN(C)C)cc12
inactive: Potency [3] | Potency [4] | outcome [5] | Potency [6] | Potency (Aromatase (Homo sapiens))
active: Potency [1] 26.6 µM | Potency [2] 21.1 µM

CCc1cc(S(=O)(=O)O)c2cc(C(C)C)cccc1-2
inactive: Potency [1] | Potency [2] | Potency [3] | Potency [4] | Potency [6] | Potency [7] | Potency [9] | outcome [8] | Potency (Aromatase (Homo sapiens))

FC(F)(F)C(F)(F)C(F)(F)C(F)(F)C(F)(F)C(F)(F)C(F)(F)C(F)(F)C(F)(F)C(F)(F)F
inactive: activity change, negative = cytotoxic [1] 12.8% [at 8.44 µM] | activity, negative = inhibition [2] 5.14% [at 8.44 µM] | activation [3] 0.424% [at 8.08 µM] | activity, negative = cytotoxicity [5] -10% [at 6.72 µM] | activity change, negative = cytotoxicity [8] 7.45% [at 8.47 µM] | activity, negative = inhibition (Aromatase (Homo sapiens)) 1.74% [at 8.47 µM]

O=C(O)/C=C/c1ccc(/C=C/C(=O)O)cc1
inactive: Potency [1] | Potency [2] | Potency [3] | outcome [5] | outcome [8] | Potency (Aromatase (Homo sapiens))

CCCCCCOC(=O)c1ccccc1O
inactive: Potency [1] | Potency [2] | Potency [3] | Potency [4] | outcome [5] | Potency [6] | outcome [8] | Potency (Aromatase (Homo sapiens))

CCCCCCCCCCC1CO1 (centres undefined)
inactive: Potency [1] | Potency [2] | Potency [3] | outcome [5] | outcome [8] | Potency (Aromatase (Homo sapiens))

Cc1ccc(N)cc1[N+](=O)[O-]
inactive: Potency [1] | Potency [2] | Potency [3] | outcome [5] | outcome [8]

CCCCCCCCCCCCI
inactive: Potency [1] | Potency [2] | Potency [3] | outcome [5] | outcome [8]

OCc1ccccn1
inactive: Potency [1] | Potency [2] | Potency [3] | outcome [5] | Potency [6] | Potency [7] | Potency [9] | outcome [8] | Potency (Aromatase (Homo sapiens))

N#CC1(O)CCCCC1
inactive: Potency [1] | Potency [2] | Potency [3] | outcome [5] | outcome [8]

COc1nc(C)nc(N)n1
inactive: Potency [1] | Potency [2] | Potency [3] | Potency [4] | outcome [5] | Potency [6] | Potency [9] | outcome [8] | Potency (Aromatase (Homo sapiens))

O=C(O)c1ccccc1S
inactive: Potency [1] | Potency [2] | Potency [3] | Potency [4] | Potency [6] | Potency [7] | Potency [9] | Potency (Aromatase (Homo sapiens))

CCOC(=O)Cn1c(=O)sc2cccc(Cl)c21
inactive: Potency [1] | Potency [2] | Potency [3] | outcome [5] | Potency [6] | Potency [7] | Potency [9] | outcome [8] | Potency (Aromatase (Homo sapiens))

COC(=O)CCCC(=O)O
inactive: Potency [1] | Potency [2] | Potency [3] | outcome [5] | Potency [6] | Potency [7] | Potency [9] | outcome [8] | Potency (Aromatase (Homo sapiens))

COC(=O)CCCCCCCCC(=O)OC
inactive: Potency [1] | Potency [2] | Potency [3] | Potency [4] | outcome [5] | Potency [6] | Potency [7] | outcome [8] | Potency (Aromatase (Homo sapiens))

CCC(C)OC(=O)N1CCCCC1CCO (centres undefined)
inactive: Potency [1] | Potency [2] | Potency [3] | outcome [5] | outcome [8] | Potency (Aromatase (Homo sapiens))

C/C=C1\C(=O)C[C@H]2[C@@H]3CCC4=CC(=O)CC[C@]4(C)[C@H]3CC[C@]12C
active: Potency [2] 30 µM
inactive: Potency [1] | Potency [3] | outcome [5] | Potency [6] | Potency [9] | outcome [8] | Potency (Aromatase (Homo sapiens))

O=C(O)c1ccccc1-c1ccc(C(F)(F)F)cc1
inactive: Potency [1] | Potency [2] | Potency [3] | outcome [5] | Potency [6] | Potency [7] | outcome [8] | Potency (Aromatase (Homo sapiens))

CC1=CC(=O)CCC1
inactive: Potency [1] | Potency [2] | Potency [3] | outcome [5] | outcome [8] | Potency (Aromatase (Homo sapiens))

C#CC(C)(O)CC(C)C (centres undefined)
inactive: Potency [1] | Potency [2] | Potency [3] | outcome [5] | outcome [8] | Potency (Aromatase (Homo sapiens))

NC(=O)CCCCC1CCSS1 (centres undefined)
inactive: Potency [1] | Potency [2] | Potency [3] | outcome [5] | Potency [9] | outcome [8] | Potency (Aromatase (Homo sapiens))
active: Potency [6] 0.239 µM [inconclusive] | Potency [7] 0.0266 µM

COc1cc(O)cc(O)c1
inactive: Potency [1] | Potency [2] | Potency [3] | outcome [5] | Potency [9] | outcome [8] | Potency (Aromatase (Homo sapiens))

N[C@@H](CS)C(=O)O
inactive: Potency [1] | Potency [2] | Potency [3] | outcome [5] | outcome [8] | Potency (Aromatase (Homo sapiens))

N#CCN(CC#N)CCN(CC#N)CC#N
inactive: Potency [1] | Potency [2] | Potency [3] | outcome [5] | outcome [8]

C=C(C)C(=O)OCCCCCCCCCCCCCCCCCC
inactive: Potency [1] | Potency [2] | Potency [3] | Potency [4] | Potency [6] | Potency [9] | outcome [8] | Potency (Aromatase (Homo sapiens))

CCCCc1ccc(N)cc1
inactive: Potency [1] | Potency [2] | Potency [3] | Potency [4] | outcome [5] | Potency [6] | outcome [8] | Potency (Aromatase (Homo sapiens))

CC(=O)N[C@@H](CCC(N)=O)C(=O)O
inactive: Potency [1] | Potency [2] | Potency [3] | Potency [4] | outcome [5] | Potency [6] | Potency [7] | Potency (Aromatase (Homo sapiens))

CCn1cc(C(=O)O)c(=O)c2cc(F)c(N3CCN(C)CC3)cc21
inactive: Potency [1] | Potency [2] | Potency [3] | outcome [5] | Potency [6] | Potency [7] | outcome [8] | Potency (Aromatase (Homo sapiens))

c1ccc(CCCc2ccccn2)cc1
inactive: Potency [1] | Potency [2] | Potency [3] | Potency [4] | outcome [5] | Potency [6] | outcome [8] | Potency (Aromatase (Homo sapiens))
